Results published in PubChem BioAssay (NCI).
Compounds without any hit were thinned out: in the full panel of roughly 83,000, 20% have a hit.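 Method: cells in 96-well plates; compound added at one concentration; 48 h incubation; percent growth measured; values under 10 scored active.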 Activity calls are given as the source filed them.

What was measured:
Test in all cases: NCI-60 one-dose screen, 48 h (100 = growth as untreated, 0 = no growth, -100 = all killed)
Conditions in all cases: 10 µM unless noted
NCI-H23 lung = system: NCI-H23 lung
NCI-H226 lung = system: NCI-H226 lung
NCI-H322M lung = system: NCI-H322M lung
HOP-62 NSCLC = system: HOP-62 NSCLC
NCI-H460 lung = system: NCI-H460 lung
HOP-92 NSCLC = system: HOP-92 NSCLC
NCI-H522 lung = system: NCI-H522 lung
A549/ATCC NSCLC = system: A549/ATCC NSCLC
786-0 renal = system: 786-0 renal
DU-145 prostate = system: DU-145 prostate
K-562 leukemia = system: K-562 leukemia
MALME-3M melanoma = system: MALME-3M melanoma
MDA-MB-231 breast = system: MDA-MB-231 breast
RXF 393 renal = system: RXF 393 renal
SF-268 CNS = system: SF-268 CNS
SF-295 CNS = system: SF-295 CNS
SF-539 CNS = system: SF-539 CNS
UACC-257 melanoma = system: UACC-257 melanoma
M14 melanoma = system: M14 melanoma
COLO 205 colon = system: COLO 205 colon

Measured: growth

CCOC(=O)C(=O)C(C(=O)OCC)c1ccccc1 (stereo not given)
inactive: NCI-H23 lung 107% | NCI-H226 lung 107% | NCI-H322M lung 110% | HOP-62 NSCLC 107% | NCI-H460 lung 110% | HOP-92 NSCLC 107% | NCI-H522 lung 101% | A549/ATCC NSCLC 122% | 786-0 renal 93.3% | DU-145 prostate 120% | K-562 leukemia 86.7% | MALME-3M melanoma 93.2% | MDA-MB-231 breast 94.1% | RXF 393 renal 113% | SF-268 CNS 103% | SF-295 CNS 139% | SF-539 CNS 118% | UACC-257 melanoma 123% | M14 melanoma 100%

NC(=O)c1c(NC(=O)c2ccc3ccccc3c2)sc2c1CCC(=O)C2
inactive: NCI-H23 lung 35.4% | NCI-H226 lung 91.8% | NCI-H322M lung 94.9% | HOP-62 NSCLC 99.9% | NCI-H460 lung 92.6% | HOP-92 NSCLC 83.6% | NCI-H522 lung 10.5% | A549/ATCC NSCLC 95.5% | 786-0 renal 99.6% | DU-145 prostate 94.4% | K-562 leukemia 14.6% | MALME-3M melanoma 91.1% | MDA-MB-231 breast 67.5% | RXF 393 renal 60.7% | SF-268 CNS 31.4% | SF-295 CNS 93.4% | SF-539 CNS 25.4% | UACC-257 melanoma 91.6% | M14 melanoma 37.4%

O=C(/C=C(/C=C/c1ccc2[nH]ccc2c1)OB(F)F)/C=C/c1ccc2[nH]ccc2c1
inactive: NCI-H322M lung 27.5% | MALME-3M melanoma 31.1% | MDA-MB-231 breast 12.2% | SF-268 CNS 16.7% | UACC-257 melanoma 43.3%
active: NCI-H23 lung -26.6% | NCI-H226 lung -59.5% | HOP-62 NSCLC -16.5% | NCI-H460 lung 0.421% | HOP-92 NSCLC 4.49% | NCI-H522 lung -68.5% | A549/ATCC NSCLC -53.6% | 786-0 renal -57.1% | DU-145 prostate 3.56% | K-562 leukemia -21.9% | RXF 393 renal -57.6% | SF-295 CNS -25.4% | SF-539 CNS -7.54% | M14 melanoma -27.5%

Nc1[nH]n2cc(-c3ccccc3)nc2c1N=Nc1ccc(S(N)(=O)=O)cc1
inactive: NCI-H23 lung 45.7% | NCI-H226 lung 52.7% | NCI-H322M lung 36.6% | HOP-62 NSCLC 42.5% | NCI-H460 lung 20.1% | HOP-92 NSCLC 25.7% | NCI-H522 lung 30.5% | A549/ATCC NSCLC 32.8% | 786-0 renal 28.4% | COLO 205 colon 45.1% | DU-145 prostate 42.9% | K-562 leukemia 32.9% | MALME-3M melanoma 25.6% | MDA-MB-231 breast 20% | SF-268 CNS 36.5% | SF-295 CNS 48% | SF-539 CNS 19.6% | UACC-257 melanoma 68.9% | M14 melanoma 31.4%
active: RXF 393 renal 6.61%

CN1CCN(C(=O)c2ccc(NC(=O)c3cc4c(nn3)NCCN4Cc3cc(Cl)ccc3Cl)cc2)CC1
active: K-562 leukemia 6.45%
inactive: NCI-H23 lung 74.3% | NCI-H226 lung 36.8% | NCI-H322M lung 95.8% | HOP-62 NSCLC 82.3% | NCI-H460 lung 53.4% | HOP-92 NSCLC 67.2% | NCI-H522 lung 36.1% | A549/ATCC NSCLC 55.2% | 786-0 renal 75.2% | DU-145 prostate 88.2% | MALME-3M melanoma 73.8% | MDA-MB-231 breast 82.2% | RXF 393 renal 64.2% | SF-268 CNS 58.9% | SF-295 CNS 67.6% | SF-539 CNS 52.3% | UACC-257 melanoma 101% | M14 melanoma 72.6%

C=C1C(=O)O[C@H]2[C@H]1CC/C(COC(=O)/C=C\C(=O)NCc1ccc(Cn3c(=O)sn(CCI)c3=O)cc1)=C\CC[C@@]1(C)O[C@@H]21
active: NCI-H522 lung -84% | K-562 leukemia 4.34% | MALME-3M melanoma -30%
inactive: NCI-H23 lung 84.1% | NCI-H226 lung 83% | NCI-H322M lung 86.6% | HOP-62 NSCLC 130% | NCI-H460 lung 91.9% | HOP-92 NSCLC 46% | A549/ATCC NSCLC 98.1% | 786-0 renal 37.4% | DU-145 prostate 34.4% | MDA-MB-231 breast 64.6% | RXF 393 renal 11.6% | SF-268 CNS 70.2% | SF-295 CNS 105% | SF-539 CNS 52% | UACC-257 melanoma 67.7% | M14 melanoma 36.2%

NNc1nc(-c2cccnc2)nc2c1sc(=S)n2-c1ccccc1
inactive: NCI-H23 lung 102% | NCI-H226 lung 105% | NCI-H322M lung 101% | HOP-62 NSCLC 69.1% | NCI-H460 lung 107% | HOP-92 NSCLC 84.9% | NCI-H522 lung 58.7% | A549/ATCC NSCLC 87.7% | 786-0 renal 89.7% | DU-145 prostate 106% | K-562 leukemia 75.5% | MALME-3M melanoma 100% | MDA-MB-231 breast 105% | RXF 393 renal 114% | SF-268 CNS 89.6% | SF-295 CNS 98.1% | SF-539 CNS 95.6% | UACC-257 melanoma 92.3% | M14 melanoma 99.9%

C#CCNC(=O)[C@H](CC)[C@H]1CC[C@H](C)[C@H]([C@@H](C)[C@H](O)[C@H](C)C(=O)[C@H](CC)C2O[C@]3(C=CC(=O)[C@]4(CC[C@@](C)([C@H]5CC[C@](O)(CC)[C@H](C)O5)O4)O3)[C@H](C)C[C@@H]2C)O1 (stereo not given in full)
inactive: NCI-H23 lung 42.4% | NCI-H226 lung 57.7% | NCI-H322M lung 53.8% | HOP-62 NSCLC 61.8% | NCI-H460 lung 35.5% | HOP-92 NSCLC 13.2% | NCI-H522 lung 32.3% | A549/ATCC NSCLC 44% | 786-0 renal 70.5% | COLO 205 colon 10.8% | DU-145 prostate 22.6% | MALME-3M melanoma 48.8% | RXF 393 renal 14% | SF-268 CNS 45.9% | SF-295 CNS 43.9% | UACC-257 melanoma 68.1%
active: K-562 leukemia 8.66% | MDA-MB-231 breast -0.208% | SF-539 CNS 6.76% | M14 melanoma -11.9%

CC/C(=C(/c1ccc(Cl)cc1)c1ccc(OCCN2CCCCC2)cc1)c1ccc(OC)cc1
inactive: NCI-H23 lung 50.8% | NCI-H226 lung 81.3% | NCI-H322M lung 81% | HOP-62 NSCLC 86.8% | NCI-H460 lung 32% | HOP-92 NSCLC 57% | NCI-H522 lung 65.1% | A549/ATCC NSCLC 56.1% | 786-0 renal 52% | COLO 205 colon 40.4% | DU-145 prostate 82.8% | MALME-3M melanoma 75.4% | MDA-MB-231 breast 73.3% | RXF 393 renal 47.9% | SF-268 CNS 86.5% | SF-295 CNS 55.1% | SF-539 CNS 65.5% | UACC-257 melanoma 54.2% | M14 melanoma 28.2%
active: K-562 leukemia 2.95%

CCCCCN1C(=O)/C(=c2\sc3n(c2=O)C2C(NN=3)N(CC)C(=O)N2CC)c2ccccc21 (stereo not given)
active: NCI-H226 lung 9.26% | HOP-62 NSCLC 9.45% | NCI-H460 lung -74.6% | HOP-92 NSCLC 3.79% | NCI-H522 lung -28% | A549/ATCC NSCLC -85% | 786-0 renal -61.6% | DU-145 prostate -67.1% | K-562 leukemia -71.9% | MALME-3M melanoma -32.4% | MDA-MB-231 breast -30.8% | RXF 393 renal -28.9% | SF-268 CNS -2.82% | SF-295 CNS -24.8% | SF-539 CNS -90.2% | M14 melanoma -9.92%
inactive: NCI-H23 lung 12.1% | NCI-H322M lung 21.2% | UACC-257 melanoma 31.5%

COc1cccc(CNc2ccc3ncnc(Nc4ccc(F)c(Cl)c4)c3c2)c1
inactive: NCI-H23 lung 69.6% | NCI-H226 lung 71.4% | NCI-H322M lung 34.1% | HOP-62 NSCLC 82.5% | NCI-H460 lung 78% | HOP-92 NSCLC 76.8% | NCI-H522 lung 18.6% | A549/ATCC NSCLC 53.1% | 786-0 renal 71.2% | DU-145 prostate 54.3% | K-562 leukemia 48.3% | MALME-3M melanoma 58.1% | MDA-MB-231 breast 68.2% | RXF 393 renal 65.9% | SF-268 CNS 65.6% | SF-295 CNS 79.4% | SF-539 CNS 93.8% | UACC-257 melanoma 49.2% | M14 melanoma 72.9%

CC1(C)CC(=O)C2=C(C1)N(c1ccc(OC(F)(F)F)cc1)C(N)=C(C#N)C2c1ccc(Br)cc1F (stereo not given)
inactive: NCI-H23 lung 75.8% | NCI-H226 lung 33.1% | NCI-H322M lung 59.1% | NCI-H460 lung 25.3% | HOP-92 NSCLC 39.8% | NCI-H522 lung 88.6% | A549/ATCC NSCLC 44.1% | 786-0 renal 35.7% | COLO 205 colon 93.8% | DU-145 prostate 96.5% | K-562 leukemia 75.5% | MALME-3M melanoma 46.8% | MDA-MB-231 breast 61.2% | RXF 393 renal 42.9% | SF-268 CNS 36.6% | SF-295 CNS 42.2% | SF-539 CNS 75% | UACC-257 melanoma 80.9% | M14 melanoma 79.1%
active: HOP-62 NSCLC 6.8%

CC(=O)n1nc(C(=O)OC(C)(C)c2ccccc2)c2ccccc21
inactive: NCI-H23 lung 94.2% | NCI-H226 lung 85.7% | NCI-H322M lung 87.9% | HOP-62 NSCLC 97.3% | NCI-H460 lung 100% | HOP-92 NSCLC 94.1% | NCI-H522 lung 85.5% | A549/ATCC NSCLC 91.8% | 786-0 renal 96.8% | DU-145 prostate 111% | K-562 leukemia 97% | MALME-3M melanoma 105% | MDA-MB-231 breast 85.4% | RXF 393 renal 92.2% | SF-268 CNS 99.2% | SF-295 CNS 93.1% | SF-539 CNS 97.7% | UACC-257 melanoma 89.5% | M14 melanoma 96.4%

CCO/C=N/C1=C(C#N)C(c2ccc(Cl)cc2)c2sc3c(F)cccc3c2O1 (stereo not given)
inactive: NCI-H23 lung 76.2% | NCI-H226 lung 88.6% | NCI-H322M lung 92.3% | HOP-62 NSCLC 58.4% | NCI-H460 lung 25.6% | HOP-92 NSCLC 77.1% | A549/ATCC NSCLC 53.4% | 786-0 renal 71.5% | DU-145 prostate 88.2% | K-562 leukemia 24.6% | MALME-3M melanoma 71.3% | MDA-MB-231 breast 71.3% | RXF 393 renal 76.9% | SF-268 CNS 68.5% | SF-295 CNS 52.8% | SF-539 CNS 81.6% | UACC-257 melanoma 89% | M14 melanoma 46.1%
active: NCI-H522 lung -6.96%
